Where “and” joins values, the source holds several entries; their conditions need not be identical. Equal entries are not always repeated. Inconclusive results are not listed. Entries that show only a call come without a potency. Where a structure was tested more than once in an assay, its records may differ in their call. Calls of active or inactive are those of the source. The call rests on the fitted dose curve; in most records, active means well fitted activation curve with a large enough effect; inconclusive means small, poorly fitted or top-dose-only effect; inactive means flat fitted curve, though single readings scatter.
biological target: Pyruvate kinase PKM (Homo sapiens) (UniProt P14618); assay: Confirmation Concentration-Response Assay for Activators of Human Muscle isoform 2 Pyruvate Kinase: for Probe SAR; conditions: purified PKM2, ATP generation, Kinase-Glo luminescence; series mostly up to 57.5 µM; further: nearly all actives have a fitted effect of over 60% in size
From the text: NIH Chemical Genomics Center [NCGC]
Matthew G. Vander Heiden, M.D., Ph.D. [Harvard Medical School, 77 Avenue Louis Pasteur, Boston, MA 02115]
Human pyruvate kinase muscle 2 (hPK-M2) enzyme was supplied as a highly purified (>95% pure) preparation from Harvard Medical School and assayed for its ability to generate ATP from ADP using phosphoenolpyruvate (PEP) as a substrate. ATP generation was detected in a coupled reaction by luciferase-mediated luminescence, an ATP-dependent process. […] The enzyme was assayed at an intermediate level of activity to screen for both inhibitors and activators.
NCGC Assay Protocol Summary:
Three uL of substrate mix (at r.t.) in assay buffer (50 mM Imidazole pH7.2, 50 mM KCl, 7 mM MgCl2, 0.01% Tween 20, 0.05% BSA) was dispensed into white solid bottom 1,536 well microtiter plates so that the final concentrations of substrates in the assay were 0.1 mM ADP and 0.5 mM PEP. 23 nL of compound were delivered by a pin tool and 1 uL of enzyme mix (final concentration of 0.1 nM) in assay buffer (4 degree Celsius) was added. Plates were incubated at room temperature for 1 hour. Two uL of detection mix (Kinase-Glo, Promega; at 4 degree Celsius protected from light) was added and luminescence read by a ViewLux (Perkin Elmer) at 1 second exposure/plate. Data were normalized to the uninhibited (column 3) and AC100 inhibition (no enzyme in column 2). To monitor activation, the first column contained a titration of the activator, NCGC00031955-03 (16-point 1:2 dilutions in duplicate starting at 57 uM) and the first 16 rows of column 4 contained 57 uM of NCGC00031955-03.
Potency means the concentration at half of the fitted maximal effect.

Pyruvate kinase PKM (Homo sapiens), sequence (P14618 whole entry, looked up, canonical isoform): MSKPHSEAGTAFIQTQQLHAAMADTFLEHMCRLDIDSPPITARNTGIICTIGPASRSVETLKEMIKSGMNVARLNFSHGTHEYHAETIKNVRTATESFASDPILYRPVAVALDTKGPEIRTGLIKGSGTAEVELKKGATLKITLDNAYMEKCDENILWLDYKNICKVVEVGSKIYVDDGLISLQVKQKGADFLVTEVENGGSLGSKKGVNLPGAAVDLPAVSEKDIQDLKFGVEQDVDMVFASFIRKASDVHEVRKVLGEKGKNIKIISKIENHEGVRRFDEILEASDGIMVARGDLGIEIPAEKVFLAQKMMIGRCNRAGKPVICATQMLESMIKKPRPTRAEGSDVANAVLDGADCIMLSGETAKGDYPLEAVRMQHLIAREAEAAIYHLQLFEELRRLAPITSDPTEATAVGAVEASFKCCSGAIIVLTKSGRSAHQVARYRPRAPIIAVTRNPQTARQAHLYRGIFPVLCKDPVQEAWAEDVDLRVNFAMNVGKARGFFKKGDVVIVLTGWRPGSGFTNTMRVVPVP

| Compound | Potency |
| --- | --- |
| CCNc1cccc(S(=O)(=O)N2CCCN(S(=O)(=O)c3ccc4c(c3)OCCO4)CC2)c1 | 206 nM (active) |
| CC(=O)Nc1ccccc1OC1=N[S+](=O)([O-])c2ccccc21 | inactive |
| Cc1ccc(N2C(=O)c3ccccc3C2=O)c(C)c1 | inactive |
| CC(=O)Nc1cccc(S(=O)(=O)N2CCN(S(=O)(=O)c3c(F)cccc3F)CC2)c1 | 14600 nM (active) |
| N#Cc1ccc(OC2=NS(=O)(=O)c3ccccc32)cc1 | inactive |
| O=S1(=O)N=C(Oc2ccccc2C(F)(F)F)c2ccccc21 | inactive |
| O=S1(=O)N=C(Oc2ccc(-c3ccccc3)cc2)c2ccccc21 | inactive |
| CCCCN1C(=O)c2ccccc2C1=O | inactive |
| O=C1c2ccccc2C(=O)N1c1cccc2ncccc12 | inactive |
| O=S1(=O)N=C(Oc2cccc(Br)c2)c2ccccc21 | inactive |
| Cc1cc2c(s1)c1cnn(Cc3cc(F)c(F)cc3F)c(=O)c1n2C | 1120 nM (active) |
| COc1ccc(N2C(=O)c3ccccc3C2=O)cc1 | inactive |
| O=C1CCc2cc(S(=O)(=O)Nc3ccc(F)cc3)ccc2N1 | 6510 nM (active) |
| CCSC1=NS(=O)(=O)c2ccccc21 | inactive |
| O=S1(=O)N=C(Oc2ccccc2Br)c2ccccc21 | inactive |
| Cc1cc(N2C(=O)c3ccccc3C2=O)n[nH]1 | inactive |
| O=C1c2ccccc2C(=O)N1C1CCCCC1 | inactive |
| O=C1c2ccccc2C(=O)N1c1ccc2ncccc2c1 | inactive |
| Cc1ccc(-c2nc3ccc(Cl)cn3c2Nc2ccccc2)o1 | inactive |
| Cc1cc2c(s1)c1cnn(Cc3ccccc3F)c(=O)c1n2C | inactive and 231 nM (active) |

| Compound | Potency |
| --- | --- |
| O=C1CCc2cc(S(=O)(=O)Nc3cccc(F)c3)ccc2N1 | 919 nM (active) |
| COC(=O)c1ccccc1S(=O)(=O)Nc1cc(=O)c2ccccc2[nH]1 | inactive |
| O=C1CCc2cc([S+](=O)([O-])NC3CCOCC3)ccc2N1 | inactive |
| O=C(O)c1ccccc1OC1=NS(=O)(=O)c2ccccc21 | inactive |
| Cc1ccc(OC2=NS(=O)(=O)c3ccccc32)cc1 | inactive |
| Cc1ccc(NS(=O)(=O)c2ccc(Cl)cc2)cc1C | 23100 nM (active) |
| Cc1ccn2c(NC3CCCCC3)c(-c3ccc(C)o3)nc2c1 | inactive |
| O=S1(=O)N=C(Oc2ccccc2-c2ccccc2)c2ccccc21 | inactive |
| O=S1(=O)N=C(Oc2ccc(C(F)(F)F)cc2)c2ccccc21 | inactive |
| Cc1cccc(NS(=O)(=O)c2ccc3c(c2)CCC(=O)N3)c1 | 1830 nM (active) |
| COc1cc(F)c(S(=O)(=O)N2CCN(S(=O)(=O)c3ccc(N)cc3)CC2)c(F)c1 | 130 nM (active) |
| O=C1c2ccccc2C(=O)N1Cc1ccncc1 | inactive |
| COc1cc(F)c(S(=O)(=O)N2CCN(S(=O)(=O)c3cccc(NC(C)=O)c3)CC2)c(F)c1 | 3260 nM (active) |
| Nc1ccc(S(=O)(=O)N2CCN(S(=O)(=O)c3ccc4c(c3)OCCO4)CC2)cc1 | 366 nM (active) |
| O=C1CCc2cc(S(=O)(=O)Nc3ccc(F)c(Cl)c3)ccc2N1 | 291 nM (active) |
| Cc1cc(C)n2c(Nc3ccccc3)c(-c3ccc(C)o3)nc2n1 | 16300 nM (active) |
| COc1cccc(Cn2ncc3c4sc(S(C)=O)cc4n(C)c3c2=O)c1 (stereo not given) | 73 nM (active) |
| Cc1ccc(-c2nc3cnccn3c2Nc2ccc(C(C)C)cc2)o1 | inactive |
| Cc1ccc(-c2nc3cccc(C)n3c2Nc2ccc(F)cc2)o1 | inactive |
| Cc1ccc(NC(=O)c2ccc3c(c2)CCC(=O)N3)cc1C | inactive |

From PubChem BioAssay AID2533 (National Center for Advancing Translational Sciences (NCATS), 2010)
